# The supplement of paper PMC8728848
# Many of the other results were omitted from the sample, so the strongest signals are more common in it than they were.
# How the values were obtained:
# Test in all cases: glycan array binding signal (z-score within array); higher = stronger binding
# Details in all cases: glycan notation: IUPAC condensed, linker removed
# Fuc(a1-2)Gal(b1-3)GalNAc = molecular target: Fuc(a1-2)Gal(b1-3)GalNAc
# How it was run: (§1)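 The binding signal is a Z-score computed within each array. Data were drawn from 3228 arrays in the Consortium for Functional Glycomics database, restricted to those with a known protein sequence. Scores were averaged over arrays of the same protein sequence at different concentrations or buffers, and over linkers, and negative values can be taken as non-binding.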
# [1] = molecular target: Fuc(a1-2)Gal(b1-3)GlcNAc(b1-3)[Fuc(a1-2)Gal(b1-3)GlcNAc(b1-6)]GalNAc
# How it was run: as §1
# [2] = molecular target: Fuc(a1-2)[Gal(a1-3)]Gal(b1-3)GlcNAc(b1-6)GalNAc
# How it was run: as §1
# [3] = molecular target: Fuc(a1-2)[Gal(a1-3)]Gal(b1-4)[Fuc(a1-3)]GlcNAc(b1-3)GalNAc
# How it was run: as §1
# [4] = molecular target: Fuc(a1-3)[Gal(b1-4)]GlcNAc
# How it was run: as §1
# [5] = molecular target: Fuc(a1-3)[Gal(b1-4)]GlcNAc(b1-6)GalNAc
# How it was run: as §1
# [6] = molecular target: Fuc(a1-3)[Gal(b1-4)]GlcNAc(b1-6)[Gal(b1-3)GlcNAc(b1-3)]Gal(b1-4)Glc
# How it was run: as §1
# [7] = molecular target: Fuc(a1-3)[Gal3S(b1-4)]GlcNAc6S
# How it was run: as §1
# Gal(a1-3)Gal(b1-4)Glc = molecular target: Gal(a1-3)Gal(b1-4)Glc
# How it was run: as §1
# [8] = molecular target: Gal(b1-3)GalNAc(b1-3)Gal(a1-4)Gal(b1-4)Glc
# How it was run: as §1
# [9] = molecular target: Gal(b1-3)[GlcNAc(b1-6)]GalNAc
# How it was run: as §1
# [10] = molecular target: Gal(b1-4)GlcNAc(b1-2)Man(a1-3)[GlcNAc(b1-4)][Gal(b1-4)GlcNAc(b1-2)Man(a1-6)]Man(b1-4)GlcNAc(b1-4)GlcNAc
# How it was run: as §1
# [11] = molecular target: Gal(b1-4)GlcNAc(b1-2)[Gal(b1-4)GlcNAc(b1-6)]Man(a1-6)[Gal(b1-4)GlcNAc(b1-2)Man(a1-3)]Man(b1-4)GlcNAc(b1-4)GlcNAc
# How it was run: as §1
# [12] = molecular target: Gal(b1-4)GlcNAc(b1-2)[Gal(b1-4)GlcNAc(b1-6)]Man(a1-6)[GlcNAc(b1-4)][Gal(b1-4)GlcNAc(b1-2)[Gal(b1-4)GlcNAc(b1-4)]Man(a1-3)]Man(b1-4)GlcNAc(b1-4)[Fuc(a1-6)]GlcNAc
# How it was run: as §1
# [13] = molecular target: Gal(b1-4)GlcNAc(b1-3)Gal(b1-4)GlcNAc(b1-2)Man(a1-3)[Gal(b1-4)GlcNAc(b1-3)Gal(b1-4)GlcNAc(b1-2)Man(a1-6)]Man(b1-4)GlcNAc(b1-4)[Fuc(a1-6)]GlcNAc
# How it was run: as §1
# [14] = molecular target: Gal(b1-4)GlcNAc(b1-3)Gal(b1-4)GlcNAc(b1-2)[Gal(b1-4)GlcNAc(b1-3)Gal(b1-4)GlcNAc(b1-6)]Man(a1-6)[Gal(b1-4)GlcNAc(b1-3)Gal(b1-4)GlcNAc(b1-2)Man(a1-3)]Man(b1-4)GlcNAc(b1-4)[Fuc(a1-6)]GlcNAc
# How it was run: as §1
# [15] = molecular target: Gal(b1-4)GlcNAc(b1-3)Gal(b1-4)GlcNAc(b1-3)Gal(b1-4)GlcNAc(b1-2)Man(a1-3)[Gal(b1-4)GlcNAc(b1-3)Gal(b1-4)GlcNAc(b1-3)Gal(b1-4)GlcNAc(b1-2)Man(a1-6)]Man(b1-4)GlcNAc(b1-4)GlcNAc
# How it was run: as §1
# [16] = molecular target: Gal(b1-4)GlcNAc(b1-3)Gal(b1-4)GlcNAc(b1-3)Gal(b1-4)GlcNAc(b1-2)[Gal(b1-4)GlcNAc(b1-3)Gal(b1-4)GlcNAc(b1-3)Gal(b1-4)GlcNAc(b1-6)]Man(a1-6)[Gal(b1-4)GlcNAc(b1-3)Gal(b1-4)GlcNAc(b1-3)Gal(b1-4)GlcNAc(b1-2)Man(a1-3)]Man(b1-4)GlcNAc(b1-4)[Fuc(a1-6)]GlcNAc
# How it was run: as §1
# [17] = molecular target: Gal(b1-4)GlcNAc(b1-3)Gal(b1-4)GlcNAc(b1-3)Gal(b1-4)GlcNAc(b1-3)Gal(b1-4)GlcNAc(b1-2)Man(a1-3)[Gal(b1-4)GlcNAc(b1-3)Gal(b1-4)GlcNAc(b1-3)Gal(b1-4)GlcNAc(b1-3)Gal(b1-4)GlcNAc(b1-2)Man(a1-6)]Man(b1-4)GlcNAc(b1-4)[Fuc(a1-6)]GlcNAc
# How it was run: as §1
# Gal3S6S(b1-4)GlcNAc6S = molecular target: Gal3S6S(b1-4)GlcNAc6S
# How it was run: as §1
# [18] = molecular target: GalNAc(a1-3)GalNAc(b1-3)Gal(a1-4)Gal(b1-4)GlcNAc
# How it was run: as §1
# GalNAc(b1-4)Gal(b1-4)Glc = molecular target: GalNAc(b1-4)Gal(b1-4)Glc
# How it was run: as §1
# GalNAc(b1-6)GalNAc = molecular target: GalNAc(b1-6)GalNAc
# How it was run: as §1
# [19] = molecular target: GlcNAc(a1-4)Gal(b1-4)GlcNAc(b1-3)Gal(b1-4)GlcNAc
# How it was run: as §1
# [20] = molecular target: GlcNAc(a1-4)Gal(b1-4)GlcNAc(b1-3)Gal(b1-4)[Fuc(a1-3)]GlcNAc(b1-3)Gal(b1-4)[Fuc(a1-3)]GlcNAc
# How it was run: as §1
# [21] = molecular target: GlcNAc(b1-3)Gal(b1-4)GlcNAc(b1-2)Man(a1-3)[GlcNAc(b1-3)Gal(b1-4)GlcNAc(b1-2)Man(a1-6)]Man(b1-4)GlcNAc(b1-4)GlcNAc
# How it was run: as §1
binder,measurement,setting,value
BIp1-His (Cryptococcus neoformans) (protein) MFTKIFVALFAATAVLSAPVESAEKRITHTGRATFYSPSVGIGACGWQNTDEELVVALNAPQYALNADHNCGQSVRITNEQNGNQEIAKVVDLCPGCNDGDLDMSPALFGALNNNDFDQGVFPISWNFLPRDDTSSSN,glycan array binding signal (z-score),Fuc(a1-2)Gal(b1-3)GalNAc,-0.387
same,glycan array binding signal (z-score),[1],-0.401
same,glycan array binding signal (z-score),[2],-0.487
same,glycan array binding signal (z-score),[3],0.249
same,glycan array binding signal (z-score),[4],0.066
same,glycan array binding signal (z-score),[5],-0.576
same,glycan array binding signal (z-score),[6],-0.013
same,glycan array binding signal (z-score),[7],-0.121
same,glycan array binding signal (z-score),Gal(a1-3)Gal(b1-4)Glc,-0.171
same,glycan array binding signal (z-score),[8],0.446
same,glycan array binding signal (z-score),[9],0.127
same,glycan array binding signal (z-score),[10],-0.105
same,glycan array binding signal (z-score),[11],0.266
same,glycan array binding signal (z-score),[12],-0.02
same,glycan array binding signal (z-score),[13],2.12
same,glycan array binding signal (z-score),[14],0.623
same,glycan array binding signal (z-score),[15],1.97
same,glycan array binding signal (z-score),[16],3.26
same,glycan array binding signal (z-score),[17],2.08
same,glycan array binding signal (z-score),Gal3S6S(b1-4)GlcNAc6S,1.12
same,glycan array binding signal (z-score),[18],-0.181
same,glycan array binding signal (z-score),GalNAc(b1-4)Gal(b1-4)Glc,0.482
same,glycan array binding signal (z-score),GalNAc(b1-6)GalNAc,-0.887
same,glycan array binding signal (z-score),[19],-0.297
same,glycan array binding signal (z-score),[20],2.19
same,glycan array binding signal (z-score),[21],-0.301
